HT1080 IDH1KD tx – kills HT-1080 cells with IDH1 knockdown; AID 686971; HT-1080 IDH1 knockdown viability, ATP luminescence, 48 h; 2% of 360,000 active; Potency, µM (doses to about 46.1 µM), for inactives: at the top dose activity, negative = toxicity, most hits filed as cytotoxic;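 further: potency means the concentration at half of the fitted maximal effect; 0% = DMSO wells and -100% = cell-free medium wells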
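CellTiter-Glo luminescence after 48 h compound exposure at 37 degrees C of IDH1-knockdown HT-1080 cells in 5% FBS RPMI. %Activity scaled between DMSO wells and cell-free media wells, with curves fitted and assigned curve classes.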
IL1B secr inh – inflammasome signaling inhibition, IL-1 beta readout; THP-1 LPS/ATP IL-1B secretion, AlphaLISA, 16 h; hits give low values; activity change, % at 57.5 µM; 4.7% of 360,000 active; AID 743279; in the data active means activity change below about -50%; inconclusive means mostly about -30% to -49%
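THP-1 cells pretreated 1 hr with compounds (up to 57.5 uM final), then stimulated with LPS (250 ng/mL final) plus ATP (1.25 mM final); secreted IL-1B measured by AlphaLISA after 16 hr, decreased signal indicating inhibition.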
TDP1 cell CPT – DT40-hTDP1 cell growth loss with CPT | chicken DT40 Tdp1-/-;hTDP1 cells + 20 nM CPT, ATP luminescence, 48 h | Potency, µM (titrated, usually from 46.2 µM), without a hit: at the highest dose activity change, negative = growth inhibition, most hits filed as inhibitors | 12% of 420,000 active | AID 686979; further: potency means the concentration at half of the fitted maximal effect; nearly all actives have a fitted effect of over 55% in size
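Cell growth measured by CellTiter-Glo luminescence after a minimum 48 h, 37 C compound exposure with 20 nM CPT in Tdp1-knockout DT40 cells stably expressing hTDP1, seeded 400/well; qHTS titration format.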
HT1080NT lethal – kills 2HG-producing HT-1080-NT fibrosarcoma cells. HT-1080-NT fibrosarcoma viability, CellTiter-Glo ATP luminescence, 48 h. Potency, µM (series often up to 46.1 µM), without a hit: top-dose activity, negative = less viability, actives largely listed as cytotoxic. 1.6% of 360,000 active. AID 686970;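 further: NT is the 2HG producing partner of a matched IDH1 knockdown line; potency means the concentration at half of the fitted maximal effect; 0% = DMSO-treated cells and -100% = media-only wells without cells; nearly all actives have a fitted effect of over 55% in size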
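HT-1080-NT; 750 cells/well; 5% FBS RPMI; 48 h compound, 37 degrees C; CellTiter-Glo luminescence; curve fitting and curve-class assignment.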
DT40 TDP1 no CPT – qHTS for Inhibitors of human tyrosyl-DNA phosphodiesterase 1 (TDP1): qHTS in cells in absence of CPT | DT40 Tdp1-/- hTDP1 cells, no CPT, ATP luminescence, 48 h | Potency, µM (doses to about 46.2 µM), inactives show at the highest dose activity change, negative = growth inhibition, actives largely listed as inhibitors | 15% of 420,000 active; further: potency means the concentration at half of the fitted maximal effect; nearly all actives have a fitted effect of over 55% in size
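Seeded 400 DT40-hTDP1 cells/well (vehicle DMSO, no 20 nM CPT); pinned compounds; ≥48 hr at 37 °C; CellTiter-Glo luminescence as viability measure.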
ALOX12 inh – blocks human arachidonate 12S-lipoxygenase; Potency, µM (doses to about 108 µM), without a hit: top-dose activity change, negative = inhibition, most hits filed as inhibitors; purified 12hLO, xylenol orange hydroperoxide absorbance; 1.1% of 580,000 active; further: potency means the concentration at half of the fitted maximal effect
Target sequence (P18054 whole entry, looked up): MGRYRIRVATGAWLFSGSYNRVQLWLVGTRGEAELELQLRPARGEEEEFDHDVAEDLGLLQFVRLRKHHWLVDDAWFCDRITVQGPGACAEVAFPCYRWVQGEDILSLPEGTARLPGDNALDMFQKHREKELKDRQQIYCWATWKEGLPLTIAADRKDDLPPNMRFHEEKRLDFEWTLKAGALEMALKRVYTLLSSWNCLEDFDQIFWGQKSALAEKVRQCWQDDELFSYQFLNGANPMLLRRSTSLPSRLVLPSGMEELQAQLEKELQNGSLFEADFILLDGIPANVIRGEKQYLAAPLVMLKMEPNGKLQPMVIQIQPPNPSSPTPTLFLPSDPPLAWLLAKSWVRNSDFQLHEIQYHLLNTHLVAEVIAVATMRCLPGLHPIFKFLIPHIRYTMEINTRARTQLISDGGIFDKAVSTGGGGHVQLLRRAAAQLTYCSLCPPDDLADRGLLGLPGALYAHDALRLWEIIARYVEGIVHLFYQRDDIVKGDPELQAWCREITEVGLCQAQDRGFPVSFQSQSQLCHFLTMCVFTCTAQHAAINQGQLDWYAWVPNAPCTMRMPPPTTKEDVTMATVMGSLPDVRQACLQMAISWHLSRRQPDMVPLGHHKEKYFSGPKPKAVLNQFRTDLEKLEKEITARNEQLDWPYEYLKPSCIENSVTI
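Purified human 12hLO at 150 nM in 25 mM Hepes, 0.01% Triton X-100, pH 7.0, preincubated 15 min at room temperature with compound. Reaction started with 40 uM arachidonic acid, 30 min at room temperature. Hydroperoxide measured by Fe-xylenol orange, 573/405 nm absorbance ratio.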
* = called active by the depositor; ? = inconclusive; nt = not tested or not shown; ! = not confirmed by another sample; [ ] = remark or other dose. This is one part of a sample in which hits are shown more often than they occur. Unless noted, the call rests on the fitted dose curve; in most records, active means well fitted curve in the direction sought with a large enough effect; inconclusive means small, poorly fitted or top-dose-only effect, or another doubt; inactive means no such curve, though single readings can be large; an effect the other way counts as inactive or inconclusive. Unless noted, on the % scale 0 is the no-effect control and ±100 the full control effect.

SMILES	HT1080 IDH1KD tx	IL1B secr inh	TDP1 cell CPT	HT1080NT lethal	DT40 TDP1 no CPT	ALOX12 inh
O=C(CN1C2=NCCCN2c2ccccc21)c1cccc(Br)c1	-24%	-26	?	-27%	23µM*	26%
Cc1ccc(-n2ncc(C(=O)NCc3ccco3)c2C2CCN(C(=O)OC(C)(C)C)CC2)cc1	nt	nt	18µM*	nt	18µM*	-4%
CCOC(=O)C1CN(S(=O)(=O)c2ccc(Cl)cc2)c2cc(S(=O)(=O)CC)ccc2O1 (configuration not stated)	2%	-23	15%	6%	1%	-30%
N#Cc1ccc(OCCSC2=NCCS2)cc1	nt	nt	nt	nt	nt	11%
O=C(NCc1ccc2c(c1)OCO2)c1nc(S(=O)(=O)Cc2ccccc2)ncc1Cl	16µM*	-104*	2.6µM*	16µM*	4.1µM*	-4%
COc1ccc(Cl)cc1NC(=O)C1CCCN(c2ncnc3onc(C)c23)C1 (configuration not stated)	nt	nt	18µM*	nt	23µM*	-3%
CC(=O)Oc1cc2c(c(C)c1OC(C)=O)CC=C1[C@]3(C)CC[C@]4(C)CC[C@@](C)(C(=O)O)CC4[C@]3(C)CC[C@]12C (some centres not stated)	nt	nt	3.7µM*	nt	4.6µM*	nt
Cc1ccc(S(=O)(=O)N(C)Cc2ccccc2)cc1C(=O)N1CCCCC1	-14%	0	15µM*	-19%	?	6%
COC(=O)c1cccc(-c2nc(C3CC(=O)N(c4ccc(F)c(Cl)c4)C3)no2)c1 (configuration not stated)	nt	nt	nt	nt	nt	25%
CN(C)/C=C/C(=O)c1ccc(-c2ccc(Cl)cc2Cl)o1	8%	?	2%	0%	-13%	1.6µM*
CCN(CC)CCN(C(=O)CN1C(=O)CCC1=O)c1nc2cc3c(cc2s1)OCO3	7%	-16	-16%	4%	-17%	-32%
O=C(C1CCC1)N1CCC(c2noc(-c3ccncc3)n2)C1 (configuration not stated)	nt	nt	nt	nt	nt	45%
Cn1nnnc1SCCCNCc1cccc(OCc2ccccc2Cl)c1	nt	nt	18µM*	nt	16µM*	-17%
O=C(Nc1cccc(-c2nc3ccccc3[nH]2)c1)c1ccco1	1%	0	?	8%	?	-5%
Cn1c(N)c(Sc2ccc([N+](=O)[O-])cc2)c(=O)n(C)c1=O	20%	14	-4%	17%	-2%	-5%
Cc1ccc(NC(=O)c2c(C)oc3ncn(C)c(=O)c23)cc1F	nt	nt	?	nt	18µM*	-11%
COc1ccc(N2C(=O)CC(Sc3nc4ccccc4s3)C2=O)cc1OC (configuration not stated)	1%	47	4.6µM*	-6%	2.9µM*	-2%
CC(=O)Nc1nc(=S)ss1	14%	15	-28%	23%	-25%	?
Nc1ncnc2c1ncn2C1OC(CO)C(O)C1O (configuration not stated)	21%	-15	1.3µM*!	19%	0.92µM*!	-2%
CCCCCCn1c(CN2CCN(c3ccccc3)CC2)nc2c1c(=O)n(C)c(=O)n2C	nt	nt	nt	nt	nt	2%
O=C(O)c1ccc(NC(=O)c2cccc(NC(=O)c3cccs3)c2)cc1	0%	2	8%	7%	9%	nt
CCS(=O)(=O)c1ccccc1C(=O)Nc1ccc(-c2nc3ccccc3s2)cc1	nt	nt	?	nt	15µM*	-25%
CN1CCN(c2ccc(NC(=O)c3ccc(Cl)cc3Cl)cc2)CC1	19%	0	1%	9%	5%	-25%
COCOCCn1cc(CN2CCS(=O)(=O)N(Cc3ccc(-c4ccc(Cl)cc4)cc3)C(C)C2=O)nn1 (configuration not stated)	-10%	-15	23µM*	-21%	21µM*	-3%
COc1ccc(CCC(C)N2CCC(CO)(Cc3ccccc3)CC2)cc1 (configuration not stated)	-18%	-57*	?	-22%	?	?
SMILES	HT1080 IDH1KD tx	IL1B secr inh	TDP1 cell CPT	HT1080NT lethal	DT40 TDP1 no CPT	ALOX12 inh
CC(=O)Nc1ccc(NC(=O)CC2C(=O)NCCN2C(=O)CN2CCN(CCO)CC2)cc1 (configuration not stated)	nt	nt	nt	nt	nt	-30%
COc1ccccc1-c1cc(N2CCOCC2=O)c2cncn2c1	nt	nt	nt	nt	nt	-10%[176 µM]
Cc1c(C(=O)NC(c2ccccc2)c2nccn2C)oc2ccc(F)cc12 (configuration not stated)	nt	nt	nt	nt	nt	9%
c1ccc(Nc2nc(Nc3ccccc3)nc(-n3cccn3)n2)cc1	nt	nt	7.1µM*	nt	5µM*	nt
COc1ccc(C2(C(=O)Nc3ccc(OC)cc3OC)CCCC2)cc1	13%	19	13µM*	8%	23µM*	7%
CCn1cnnc1CC1CCNC1 (configuration not stated)	nt	nt	nt	nt	nt	17%
CCOC(=O)c1[nH]c2ccc(OC)cc2c1NC(=O)CCN1CCC(C)CC1	7%	10	-28%	3%	-26%	?
O=C(CC1(CC2=NS(=O)(=O)c3ccccc3N2)CCCC1)NCCc1ccccc1	-6%	-12	15µM*	-10%	?	-13%
CN(C)c1ccnc2c[cH-]cc12.[Fe].c1ccc(-[c-]2[c-](-c3ccccc3)[c-](-c3ccccc3)[c-](-c3ccccc3)[c-]2-c2ccccc2)cc1 (configuration not stated)	0%	-1	5.2µM*	-1%	3.7µM*	?
COC(=O)[C@@H]1Cc2c([nH]c3ccccc23)[C@H]2C[C@@H](NCCN(C)C)C[C@@H](c3ccc(F)cc3)N21	nt	nt	nt	nt	nt	7%
CCOC(=O)c1ccc(NC2c3ccccc3C(=O)N2c2cccnc2)cc1 (configuration not stated)	-15%	41	12µM*	-28%	10µM*	24%
CCC(C)[C@H](NC(=O)Nc1ccc(Oc2ccccc2)cc1)C(=O)O (some centres not stated)	-1%	33	-8%	-1%	-27%	12%
O=C(Nc1ccccc1)NN(C(=O)CCl)c1ccccc1	4.6µM*	-96*	3.3µM*	7.3µM*	3.3µM*	-8%
CCc1ccccc1-n1c(SCC(=O)Nc2ccc(C)cc2)nc2n[nH]c(C)c2c1=N	nt	nt	7.3µM*	nt	5.2µM*	-7%
CCOc1ccc2oc(=O)cc(CN3CCN(c4cc(C)ccc4C)CC3)c2c1	nt	nt	15µM*	nt	16µM*	-21%
Cn1c(-c2sc(=S)n(-c3ccccc3)c2N)nc2ccccc21	4%	42	-3%	7%	-19%	0%
CCNC(=O)N1CCCN(Cc2ccncc2)C(c2ccccc2)CC(=O)NCC1 (configuration not stated)	nt	nt	nt	nt	nt	18%
COc1ccc(C(=O)N/N=C/c2ccc(OC)c(COc3ccc(F)cc3)c2)cc1	-10%	-20	?	-2%	?	-18%
CC(=O)Nc1ccc(CN2CCc3c([nH]c4ccccc34)C2c2ccccn2)cc1 (configuration not stated)	18µM*	-2	?	23µM*	21µM*	0%
Cc1nc2ccc(NC(=O)c3ccc(S(=O)(=O)N(C)c4ccccc4)cc3)cc2s1	?	-62*	?	-8%	23µM*	0%
CC(=O)C1=C(O)CC(C)(C)CC1=NCc1nc2ccccc2[nH]1	20%	47	?	20%	16µM*	15%
CCCCN(C)CCNC(=O)c1cc2c(=O)n(C)c3ccccc3c2n1C	nt	nt	?	nt	23µM*	-5%
CCCN(CC(=O)Nc1ccccc1OC)C(=O)C1CCCC1	-1%	4	?	-3%	21µM*	27%

Screening results deposited in PubChem by National Center for Advancing Translational Sciences (NCATS).
